# PubChem BioAssay AID2233 (The Scripps Research Institute Molecular Screening Center, 2010)
# The other results are listed elsewhere or left out. A number with no mark means an inactive call. Calls of active or inactive are those of the source.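 Rule for the calls: active = mean inhibition across replicates above the hit cutoff set in the primary screen (cut at about 15% in these data); inactive = the rest.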
# Target: Acyl-protein thioesterase 1 (Homo sapiens) (UniProt O75608)
# Test: LYPLA1 inhibitors, retest, confirmation, counter-screen for PME1 inhibitor project, biochemical, fluorescence polarization, FP-Rh probe ABPP (AID 2233);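 note: loss of FP-Rh probe labeling of LYPLA1 seen as lower polarization; 0% = LYPLA1 with DMSO and 100% = wells lacking LYPLA1 enzyme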
# Details: recombinant LYPLA1, FP-Rh probe fluorescence polarization; at 5.9 µM; hits give high values
# Acyl-protein thioesterase 1 (Homo sapiens), sequence (O75608 whole entry, looked up): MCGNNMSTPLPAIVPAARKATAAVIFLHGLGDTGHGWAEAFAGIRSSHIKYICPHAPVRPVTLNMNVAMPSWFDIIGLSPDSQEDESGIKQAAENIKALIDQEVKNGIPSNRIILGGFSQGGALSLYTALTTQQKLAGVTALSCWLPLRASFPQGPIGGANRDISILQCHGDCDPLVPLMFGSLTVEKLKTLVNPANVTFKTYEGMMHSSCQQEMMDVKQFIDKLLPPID
row,Structure (SMILES),inhibition
1,Cc1ccc(S(=O)(=O)N2CCC(C(=O)N[C@@H](C)C(=O)NCc3ccco3)CC2)cc1,2.78%
2,CCOc1ccc(C(=O)NC(=S)Nc2ccc(N3CCOCC3)c(Cl)c2)cc1[N+](=O)[O-],24.6% (active)
3,CCC(=C/c1sc2ccc3ccccc3c2[n+]1C)/C=C1\Sc2ccc3ccccc3c2N1C,78.8% (active)
4,O=C(c1ccc(-c2ccccc2)cc1)C1CCCN(C(=O)c2cncs2)C1 (stereo not given),30.7% (active)
5,COc1ccccc1C(=O)NC(CCSC)C(=O)N1CCN(C/C=C/c2ccccc2)CC1 (stereo not given),19.9% (active)
6,COc1cccc(NC(=O)N2CCCC2C(=O)NC2CCCCC2)c1 (stereo not given),2.88%
7,CN(CCOc1ccccc1)C(=O)c1cc(COc2c(F)cccc2F)on1,12.1%
8,O=C(COc1ccc(Cl)cc1)N1CCN(c2cccc(C(F)(F)F)c2)CC1,31.6% (active)
9,COCCOC(=O)c1sc(=S)n(CCOC)c1N,13.4%
10,O=c1[nH]n(-c2ccc([N+](=O)[O-])cc2)c(=O)c2ccccc12,17.7% (active)
11,Cc1cccc(N2CCN(C(=O)CN(C)S(=O)(=O)c3ccc4c(c3)CCC(=O)N4)CC2)c1C,26.9% (active)
12,COc1ccc(-c2nc(CS(=O)CC(=O)NCc3ccccn3)c(C)o2)cc1 (stereo not given),16.5% (active)
13,CCOc1ccccc1N1CCN(C(=O)c2ccc3[nH]c(C)c(C)c3c2)CC1,29.3% (active)
14,CCN1CCN(CCNC(=O)c2ccc3c(c2)NC(=O)/C(=C\c2ccc(OC)c(OC)c2)S3)CC1,19.4% (active)
15,CSc1c(SCc2ccccc2)cnn(Cc2ccccc2)c1=O,2.84%
